38 sequences from article PMC3218832 can be followed below.

In one assay the target is T1, p52p52 homodimer (Homo sapiens, UniProt Q00653 4-332).
T1 sequence: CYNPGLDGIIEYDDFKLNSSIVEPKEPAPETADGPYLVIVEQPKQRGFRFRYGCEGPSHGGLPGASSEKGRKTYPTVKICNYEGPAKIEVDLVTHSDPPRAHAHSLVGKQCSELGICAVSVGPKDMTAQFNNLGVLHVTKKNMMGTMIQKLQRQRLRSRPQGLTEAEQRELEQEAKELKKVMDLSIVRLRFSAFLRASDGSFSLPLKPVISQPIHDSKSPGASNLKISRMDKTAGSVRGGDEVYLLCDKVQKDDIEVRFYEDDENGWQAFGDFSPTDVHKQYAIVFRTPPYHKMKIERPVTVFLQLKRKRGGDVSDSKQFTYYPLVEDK
As to the kind of experiment: protein binding microarray; high values mean tight binding. The settings on record: dsDNA, one strand shown.
In the case of AGATGGCTCCC, the binding signal was -0.619 z-score.
The same measure, in the same setting: with AGATTGACCCT the figure was -0.42 z-score; with AGAAAGTCCCC, 2.13 z-score; with GGGTAAGTCCT, 1.41 z-score.
For GGGAACGCCCT, the binding signal came out at 0.394 z-score.
In the case of GAGAGCGCCCT, the binding signal was -0.661 z-score.
Same read-out and setting: with CGAATGATCCT the figure was -0.659 z-score; with GAGGTAGTCCC, 0.506 z-score; with AGAATAATCCT, -0.591 z-score.
Turning to AAGAGCATCCT, the binding signal was -0.753 z-score.
Sequence CGGGAACTCCT returned a binding signal of 0.181 z-score.
Turning to AAAAATTCCCC, the binding signal amounted to 2.98 z-score.
With AGGTGCACCCC, the binding signal was found to be 0.492 z-score.
In turn, GAATGATCCCC gave a binding signal of 0.548 z-score.
The sequence CAGTGGCTCCC registered a binding signal of -0.661 z-score.
With GAGAGGGTCCC, the binding signal was -0.132 z-score.
Take GGAAGACTCCT: the binding signal is -0.778 z-score.
Still for that read-out and setting: with GAATATTCCCT the figure was 1.3 z-score.
Take AGGAAGCCCCC: the binding signal was 1.3 z-score.
For the sequence CAAGTCACCCC, the binding signal was -0.2 z-score.
Still for that read-out and setting: the same measure for GAGGGCTCCCC: -0.0309 z-score; for AAGTTGATCCC: -0.6 z-score.
In the case of CAAGGTACCCT, the binding signal was -0.0886 z-score.
Take GAAGTGCTCCT: the binding signal was -0.792 z-score.
Take GGAGGACCCCT: the binding signal was -0.0995 z-score.
On to GGAATATCCCT, for which the binding signal came to 1.23 z-score.
Turning to AGAAGCATCCC, the binding signal is -0.607 z-score.
Sequence AGGAAACTCCT gave a binding signal of -0.404 z-score.
CAGTAGGTCCC: the binding signal was -0.0746 z-score.
Turning to GGGTTACTCCC, the binding signal is 1.29 z-score.
For the sequence CGGGACTCCCC, the binding signal turned out to be 2.76 z-score.
Regarding CGGTAAACCCT, the binding signal was found to be 0.217 z-score.
In the case of AAGAGGCCCCT, the binding signal is -0.0334 z-score.
The sequence GGATAGGTCCC gave a binding signal of 0.0228 z-score.
Same read-out and setting: the same measure for CAGTGCATCCT: -0.705 z-score; for GAATGAGCCCT: -0.606 z-score.
On the same count and under the same terms, with GAATATCCCCC the figure was 1.71 z-score; with CAAGGTTCCCC, 1.29 z-score.

For a further assay, the target named is RELA (p65) subunit of heterodimer;p50 subunit (Homo sapiens;Homo sapiens, UniProt Q04206;P19838 1-307;7-356). Described as above. The settings on record: dsDNA, one strand shown.
Chain of RELA (p65) subunit of heterodimer;p50 subunit (Q04206 1-307, chain 1 of 2): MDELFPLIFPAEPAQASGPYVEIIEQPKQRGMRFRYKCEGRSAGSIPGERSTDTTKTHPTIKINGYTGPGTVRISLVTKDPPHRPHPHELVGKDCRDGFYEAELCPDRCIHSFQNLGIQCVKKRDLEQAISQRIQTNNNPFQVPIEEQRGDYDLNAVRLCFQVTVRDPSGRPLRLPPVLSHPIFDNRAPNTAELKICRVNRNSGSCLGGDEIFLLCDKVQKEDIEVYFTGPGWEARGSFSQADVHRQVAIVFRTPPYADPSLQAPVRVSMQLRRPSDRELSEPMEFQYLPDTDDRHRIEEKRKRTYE
Chain of RELA (p65) subunit of heterodimer;p50 subunit (P19838 7-356, chain 2 of 2): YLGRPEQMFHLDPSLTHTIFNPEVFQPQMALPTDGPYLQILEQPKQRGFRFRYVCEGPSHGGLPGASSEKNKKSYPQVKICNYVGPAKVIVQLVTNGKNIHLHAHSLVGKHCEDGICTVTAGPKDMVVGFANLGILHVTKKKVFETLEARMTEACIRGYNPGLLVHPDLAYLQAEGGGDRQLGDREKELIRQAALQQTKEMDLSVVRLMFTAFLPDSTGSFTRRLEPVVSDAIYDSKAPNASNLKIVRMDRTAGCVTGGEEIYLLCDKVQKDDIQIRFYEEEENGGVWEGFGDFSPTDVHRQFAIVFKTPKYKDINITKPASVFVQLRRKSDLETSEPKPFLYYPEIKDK
Consider AGATGGCTCCC, for which the binding signal was -0.849 z-score.
AGATTGACCCT came in with a binding signal of -0.583 z-score.
In turn, AGAAAGTCCCC returned a binding signal of 1.84 z-score.
Take GGGTAAGTCCT: the binding signal worked out at 0.335 z-score.
As to GGGAACGCCCT, the binding signal was 0.492 z-score.
The same measure, in the same setting: with GAGAGCGCCCT the figure was -0.903 z-score.
Same read-out and setting: with CGAATGATCCT the figure was -0.966 z-score.
As to GAGGTAGTCCC, the binding signal was found to be 0.436 z-score.
Take AGAATAATCCT: the binding signal was -0.939 z-score.
Sequence AAGAGCATCCT yielded a binding signal of -1.09 z-score.
The same measure, in the same setting: with CGGGAACTCCT the figure was 0.357 z-score.
On the same count and under the same terms, the same measure for AAAAATTCCCC: 2.27 z-score.
Still for that read-out and setting: with AGGTGCACCCC the figure was 0.0923 z-score; with GAATGATCCCC, 0.936 z-score.
For the sequence CAGTGGCTCCC, the binding signal is -0.743 z-score.
GAGAGGGTCCC yielded a binding signal of -0.312 z-score.
Take GGAAGACTCCT: the binding signal is -0.958 z-score.
Consider GAATATTCCCT, for which the binding signal is 1.24 z-score.
Consider AGGAAGCCCCC, for which the binding signal worked out at 1.61 z-score.
For the sequence CAAGTCACCCC, the binding signal was -0.704 z-score.
GAGGGCTCCCC showed a binding signal of 0.109 z-score.
With AAGTTGATCCC, the binding signal is -0.903 z-score.
On the same count and under the same terms, with CAAGGTACCCT the figure was -0.499 z-score; with GAAGTGCTCCT, -0.918 z-score; with GGAGGACCCCT, 0.108 z-score.
As for GGAATATCCCT, the binding signal was 1.41 z-score.
For AGAAGCATCCC, the binding signal is -0.83 z-score.
AGGAAACTCCT: the binding signal was -0.105 z-score.
CAGTAGGTCCC: the binding signal was -0.34 z-score.
Sequence GGGTTACTCCC displayed a binding signal of 0.568 z-score.
The same measure, in the same setting: with CGGGACTCCCC the figure was 1.88 z-score; with CGGTAAACCCT, -0.158 z-score.
For the sequence AAGAGGCCCCT, the binding signal is -0.301 z-score.
As for GGATAGGTCCC, the binding signal is -0.276 z-score.
CAGTGCATCCT came in with a binding signal of -0.986 z-score.
The sequence GAATGAGCCCT returned a binding signal of -0.778 z-score.
GAATATCCCCC: the binding signal is 1.94 z-score.
With CAAGGTTCCCC, the binding signal was found to be 1.68 z-score.
